Reference: PubChem BioAssay (NCATS)
Unmarked numbers belong to inactive results. Calls follow the shape of the dose curve; as a rule, active = well fitted curve in the direction sought with a large enough effect; inconclusive = small, poorly fitted or top-dose-only effect, or another doubt; inactive = no such curve, though single readings can be large or run the other way.

target: alpha-glucosidase (Oryza sativa, rice) (UniProt Q653V4); assay: Counterscreen for Glucocerebrosidase Inhibitors: qHTS Assay for Rice alpha-Glucosidase at pH 5.0 (AID 997); conditions: rice alpha-glucosidase enzyme activity; series mostly up to 76.9 µM; activity change, negative = inhibition: at the top concentration;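 also: 0% = full activity with enzyme and -100% = basal without enzyme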
Method in brief: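 Rice alpha-glucosidase (4 nM final) with 400 uM 4-methylumbelliferyl-alpha-D-glucopyranoside in citrate buffer pH 5.0, 20 min at room temperature, stopped at pH 10; fluorescence 365/440 nm, compounds 0.7 nM–77 uM, AC50 from Hill fits.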

Row | Structure (SMILES) | activity change, negative = inhibition [%]
1 | O=C(O)CC[C@@H](C(=O)O)N1C(=O)c2ccccc2C1=O | -0.149
2 | COc1cc(OC)c(/C=C2/C(=O)Nc3ccccc32)c(OC)c1 | -0.211
3 | CC(C)NC[C@H](O)COc1cccc2[nH]ccc12 | -5.61
4 | N#C/C(=C\c1ccc(O)c(O)c1)C(=O)NCc1ccccc1 | -3.54
5 | NCCNC(=O)c1ncsc1-c1cccc(F)c1 | 1.33
6 | N[C@H](CCCP(=O)(O)O)C(=O)O | -2.14
